TTR transcr act: TTR transcription activation, primary screen; SH-SY5Y TTR promoter Gaussia luciferase, luminescence; 100% = recombinant luciferase protein wells; activation, % at 16.7 µM; actives 1.3% (n = 92,000);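 active means activation above the mean of all tested compounds plus 3 SD, cut at about 9.5% in these data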;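 further: cells exposed to compounds for one day before reading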
TTR inh HuH7: HuH7 TTR transcription inhibition, counter-screen; HuH7 TTR promoter-Gaussia luciferase reporter, luminescence; AID 1117279; inhibition, % at 16.7 µM; shares compounds with TTR transcr act; actives 4% (n = 1,100);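 active means average inhibition above the solvent-only control wells' mean plus 3 SD, cut at about 15% in these data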;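 further: inhibitors lower well luminescence so higher value means more inhibition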
TTR up confirm: confirmation of human transthyretin transcription activators | shares compounds with TTR transcr act | SHSY5Y TTR promoter Gaussia luciferase, luminescence; 100% = purified Lucia enzyme wells, no cells | activation, % at 16.7 µM | 1,100 tested, under 10 active;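 active means mean activation above a set limit taken from the earlier primary screen, cut at about 11% in these data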
Each line names hits and unclear results; the compound was inactive in the other large screens (follow-up assays come after a bar, where shown). Shown is part of a subset that was picked to be rich in hits.

OC1(c2ccc(F)cc2)CC2CCC(C1)N2Cc1nnnn1C1CCCCC1 (centres undefined)	TTR transcr act 23.4 | TTR inh HuH7 inactive | TTR up confirm inactive
COc1ccc2c(c1O)C13CCN(C)C(C2)C1CCC(=O)C3 (centres undefined)	TTR transcr act 24.4 | TTR inh HuH7 inactive | TTR up confirm inactive
CCc1ccccc1N1C(=O)CC(=O)NC1=O	TTR transcr act 9.8 | TTR inh HuH7 inactive | TTR up confirm inactive
O=c1[nH]c(=O)n(Cc2ccc(F)cc2)c(O)c1/C=N/Nc1ccccc1	none
COc1ccc2nc3c(C)n(C)ccc-3c2c1	none
CCn1c(O)c(/C=N/N2CCOCC2)c(=O)n(CC)c1=S	none
CC=C(CC)C1(CCC)C(=O)NC(=S)NC1=O	none
COC(=O)C1=Nc2ccccc2/C1=C\c1c(O)n(C)c(=O)n(C)c1=O	none
C=CC12CN(C)C3C4COC(CC41)C1(C(=O)Nc4ccccc41)C32 (centres undefined)	none
c1cc2c(cc1N1CCCCC1)CNCc1cnnn1-2	none
COC(=O)C1=C(c2ccc(OC(F)(F)F)cc2)C[C@@H]2CC[C@H]1N2C(=O)NCC1CC1	none
COc1ccc(CCn2c(O)c(/C=N/N3CCOCC3)c(=O)[nH]c2=O)cc1OC	none
Cc1nn(C)c(C)c1P(=S)(c1c(C)nn(C)c1C)N(C)C	TTR transcr act 9.9 | TTR inh HuH7 inactive | TTR up confirm inactive
CN1CCN(C(=O)COc2ccc(N(C)S(=O)(=O)c3ccc(F)cc3)cc2)CC1	none
Cc1ccc(C(O)P(=O)(Oc2ccccc2)Oc2ccccc2)cc1 (centres undefined)	none
O=C(C(=O)N1CCC2(CC1)OCCO2)c1c[nH]c2ccccc12	TTR transcr act 10.5 | TTR inh HuH7 inactive | TTR up confirm inactive
c1cc2c(cc1NC1=NCCO1)CCCC2	none
CCOC(=O)C1=C(C)N(C)C2(C)CC1c1ccccc1O2 (centres undefined)	none
CC(C(=O)c1c[nH]c2ccccc12)N1CCOCC1 (centres undefined)	none
CCN1C[C@@]2(COC)C3[C@@H](OC)[C@H]4[C@@H]1[C@@]3(C1C[C@H]3[C@H](O)C1[C@]4(O)C[C@H]3OC)[C@@H](OC)C[C@H]2O (some centres undefined)	none
O=C1CC(=O)N(c2ccc(Cl)cc2)C(=O)N1	none
O=c1[nH]c(=S)n(-c2ccc(Cl)cc2)c(O)c1C=Nc1ccc(N2CCOCC2)cc1	none
O=C(Cc1ccc(Br)cc1)N1CCN(Cc2ccccc2)CC1	TTR transcr act 11.4
C[C@H]1[C@@H](c2ccccc2)O[C@@H](c2ccccc2Br)N1C	TTR transcr act 10.7 | TTR inh HuH7 inactive | TTR up confirm inactive
CC(=O)OC1C=CC2[C@H]3Cc4ccc(O)c5c4[C@@]2(CCN3C)C1O5 (some centres undefined)	TTR transcr act 16.8 | TTR inh HuH7 inactive | TTR up confirm inactive
CCOC(=O)CNC(=O)N1Cc2cc(-c3cccc(F)c3)ccc2-n2nncc2C1	none
COc1ccc(Cn2c(O)c(/C=N/NC(=O)c3ccccc3)c(=O)[nH]c2=O)cc1	none
CCC(=NCc1cccnc1)c1c(O)n(-c2ccccc2)c(=O)[nH]c1=O	none
O=C(Nc1ccccc1OC(=O)N1CCCCC1)N1CCCCC1	none
Cc1cccn2c(NCC3CCCO3)c(C(C)C)nc12 (centres undefined)	TTR transcr act 27.0 | TTR inh HuH7 inactive | TTR up confirm inactive
O=P(Oc1ccccc1)(N1CCOCC1)N1CCOCC1	none
CC(=O)C1CCC2C3CC(O)C4CC(O)CCC4(C)C3CCC12C (centres undefined)	none
S=P(c1ccccc1)(c1ccccc1)c1c[n+](Cc2ccccc2)c2ccccn12	none
COc1ccc(C2SCC(=O)Nc3c2c(=O)[nH]n3C2CCCCC2)cc1 (centres undefined)	none
COC(=O)C1=C(c2ccc(C(C)=O)cc2)C[C@@H]2CC[C@H]1N2C(=O)NCc1ccco1	none
c1cnc(OCCN2CC2)cn1	none
O=C(NC1CN2CCC1CC2)c1ccc(Cl)cc1 (centres undefined)	none
Cc1cccc(-n2c(O)c(/C=C/C=Nc3ccccc3)c(=O)[nH]c2=O)c1	none
CC1CCCN(C(=O)CN2C3CCC2CC(O)(c2ccc(F)cc2)C3)C1 (centres undefined)	none
O=CC(Cl)P(=O)(N1CCOCC1)N1CCOCC1 (centres undefined)	none
COc1cccc(C(=O)C2CCCN(Cc3cccc(C)n3)C2)c1 (centres undefined)	none
CCC1C2CC3C4N(C)c5ccccc5C45CC(C2C5O)N3C1O (centres undefined)	none
CC1CN1P(=S)(c1ccccc1)N1CC1C (centres undefined)	none
CCC(=NCCCn1ccnc1)c1c(O)n(-c2ccc(OC)cc2)c(=O)[nH]c1=O	TTR transcr act 16.6 | TTR inh HuH7 inactive | TTR up confirm inactive
O=S(=O)(c1cc(Cl)cc(Cl)c1)N1Cc2cc(N3CCOCC3)ccc2-n2nncc2C1	none
COC(=O)C1=C(c2ccc(F)cc2OCc2ccccc2)C[C@@H]2CC[C@H]1N2C(=O)NCC1CC1	none
Cc1ccc(-n2c(O)c(/C=N/N3CCOCC3)c(=O)[nH]c2=S)cc1	TTR transcr act 10.0 | TTR inh HuH7 inactive | TTR up confirm inactive
CCCCOP(=O)(CN1CCOCC1)OCCCC	none
Cn1c(O)c(/C=C2\C=Nc3ccccc32)c(=O)n(C)c1=O	none
COC(=O)C1=C(c2cc3ccccc3s2)C[C@@H]2CC[C@H]1N2C	TTR transcr act 14.3
COC(=O)C1=C(c2ccc(OC(F)(F)F)cc2)C[C@@H]2CC[C@H]1N2C(=O)NCCO	none
Cc1cccc(-n2c(C)nc3ccc(Cl)cc3c2=O)c1	none
COC(=O)C1=C(c2ccc(F)cc2OCc2ccccc2)C[C@@H]2CC[C@H]1N2C(=O)NCc1ccco1	TTR transcr act 14.6 | TTR inh HuH7 inactive | TTR up confirm inactive
CC/C(=N\Nc1ccccc1)c1c(O)n(-c2ccc(OC)cc2)c(=O)[nH]c1=O	none
CC(=O)c1cc(C(C)=O)c(C)[n+](C)c1C	none
CC12CCC(=O)C=C1CCC1C2CCC2(C)C(O)(C(=O)CO)CCC12O (centres undefined)	none
COC(=O)C1=C(c2cc3ccccc3s2)C[C@@H]2CC[C@H]1N2C(=O)NCc1ccco1	none
CCC1CN1P(=O)(N1CCCC1)N1CC1CC (centres undefined)	none
Cc1ccc2[nH]c3c(c2c1)CN(C(=O)CN1C[C@H]2C[C@@H](C1)c1cccc(=O)n1C2)CC3	none
COC(=O)C1=C(c2ccc(Cl)c(C(F)(F)F)c2)C[C@@H]2CC[C@H]1N2C(=O)NCc1ccc2c(c1)OCO2	none
CN1CC[C@]23c4c5ccc(O)c4OC2C(O)C=CC3[C@H]1C5 (some centres undefined)	none
O=P(/C(=N/O)N1CCOCC1)(N1CCOCC1)N1CCOCC1	TTR transcr act 12.3 | TTR inh HuH7 inactive | TTR up confirm inactive
Cc1ccc(CC(=O)N2CCN(Cc3ccccc3)CC2)cc1	none
O=C(c1ccccc1)N1CCC2(CC1)OCCO2	none
O=C(NCC1=C(c2cccc3ccccc23)C[C@@H]2CC[C@H]1N2Cc1ccco1)c1cccnc1	none
